Compound activity from PubChem BioAssay.
PNC assembly inh = blocks assembly of the perinucleolar compartment; PC3M PTB-GFP, PNC prevalence imaging, 16 h; active compounds read low; activity change (PNC), negative = inhibition, % at 10 µM; hit rate 3.1% among 140,000;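 active = readout at or below -70, meaning at least 70% loss of cells showing the perinucleolar compartment, a nuclear body marking cancer cells; inconclusive = readout between -30 and a set limit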
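PC3M cells stably expressing PTB-GFP, 750–1000 cells/well, treated 16 h at 37 °C with compound (23 nl of library stock), in duplicate. After paraformaldehyde fixation and Hoechst stain, imaged at 20x; PNC prevalence scored by image analysis.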
NPSR antag = blocks cAMP signaling of the human neuropeptide S receptor; Q6W5P4; CHO-NPSR cells, cAMP TR-FRET, antagonist mode; Potency, µM (highest dose often 38.3 µM), most hits filed as inhibitors; hit rate 1% among 220,000; AID 1461; active = well fitted curve in the direction sought with a large enough effect; inconclusive = small, poorly fitted or top-dose-only effect, or another doubt; inactive = no such curve, though single readings can be large; an effect the other way counts as inactive or inconclusive; note: nearly all actives have a fitted effect of over 50% in size
IMPase cell inh = IMPase inhibition in cells; inhibition (IP1 accumulation), % at 46.1 µM; 120,000 tested, under 10 active; CHO-M1 cells, IP1 accumulation, HTRF TR-FRET ratio; active = well fitted curve in the direction sought with a large enough effect in the signal ratio, not every such curve was filed as active; inconclusive = small, poorly fitted or top-dose-only effect, or a change in a side signal; inactive = no such curve, though single readings can be large or run the other way; the % refers to the signal ratio;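 note: cells stimulated with carbachol in lithium chloride buffer; higher means more IMPase inhibition seen as more IP1 and lower FRET ratio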
Target sequence (P97697 whole entry, looked up): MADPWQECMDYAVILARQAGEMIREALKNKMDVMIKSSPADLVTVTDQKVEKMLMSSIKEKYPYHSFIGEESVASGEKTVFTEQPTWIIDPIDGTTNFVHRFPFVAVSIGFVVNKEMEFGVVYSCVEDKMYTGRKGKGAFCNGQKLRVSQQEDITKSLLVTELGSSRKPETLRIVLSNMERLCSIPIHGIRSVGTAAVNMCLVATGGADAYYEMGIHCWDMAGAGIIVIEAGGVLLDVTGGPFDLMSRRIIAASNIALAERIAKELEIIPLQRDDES
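CHO-M1, 2000 cells/well, cultured 16–30 h; cpd up to 46 uM; carbachol (50 uM solution, stimulation buffer w/ 50 mM LiCl, pH 7.4), 30 min 37C; IP-One TR-FRET, 10 min RT; Ex 320/Em 665, 620; Hill-fit AC50.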
IMPase Li inh = membrane-permeable IMPase blocker, potentiated with lithium. hit rate 0.35% among 210,000. AID 1457. Potency, µM (doses to about 59.4 µM), most hits filed as inhibitors. CHO-M1 cells, IP1 TR-FRET (IP-One), carbachol + lithium; active = well fitted curve in the direction sought with a large enough effect; inconclusive = small, poorly fitted or top-dose-only effect, or another doubt; inactive = no such curve, though single readings can be large; an effect the other way counts as inactive or inconclusive;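 note: IP1 builds up when IMPase is blocked and the TR-FRET signal falls; nearly all actives have a fitted effect of over 50% in size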
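Lithium-sensitised IP1 accumulation assay; M1-expressing CHO cells treated 30 min at 37C with compound. Competitive antibody detection by time-resolved FRET followed a 10 min room-temperature lysis step.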
HPGD block = HPGD (human) dehydrogenase inhibition; P15428; purified HPGD, NADH fluorescence kinetic, PGE2 substrate; Potency, µM, usual class: inhibitors; hit rate 4.3% among 150,000; AID 894
Target sequence (P15428 whole entry, looked up): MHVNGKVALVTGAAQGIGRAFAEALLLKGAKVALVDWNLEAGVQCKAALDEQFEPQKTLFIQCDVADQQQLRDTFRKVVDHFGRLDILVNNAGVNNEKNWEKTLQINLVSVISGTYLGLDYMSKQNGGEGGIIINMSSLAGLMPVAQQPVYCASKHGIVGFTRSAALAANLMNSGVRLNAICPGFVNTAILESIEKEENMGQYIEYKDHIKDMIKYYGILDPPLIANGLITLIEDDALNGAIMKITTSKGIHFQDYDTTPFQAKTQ
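20 nM HPGD preincubated 15 min at room temperature with compound in 50 mM Tris-HCl pH 8, 0.01% Tween 20. Started with 1 mM NAD+ and 30 uM prostaglandin E2; NADH fluorescence (360/450 nm) read 5 times over 30-s intervals, last minus first.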
ALDH1A1 block = ALDH1A1 (human) enzyme inhibition. P00352. Purified ALDH1A1, NADH fluorescence, propionaldehyde substrate. Potency, µM (top dose mostly 75.3 µM), usual class: inhibitors. hit rate 7.3% among 220,000
Hits are given with their value; . = inactive; ? = inconclusive; / = no result shown; ! = not active in a repeat; [ ] = another dose, or the depositor's remark. Hits are enriched below; roughly 11% of the tested compounds scored in any of these assays. Unless noted, calls come from the whole dose curve; as a rule, active = well fitted inhibition curve with a large enough effect (not every such curve was filed as active); inconclusive = small, poorly fitted or top-dose-only effect, or another doubt; inactive = no such curve, though single readings can be large or run the other way.

SMILES | PNC assembly inh | NPSR antag | IMPase cell inh | IMPase Li inh | HPGD block | ALDH1A1 block
CC(=O)Oc1c2c(c(CC=C(C)C)c3c1C(=O)C1=CC4CC5C(C)(C)OC(C/C=C(\C)C(=O)O)(C4=O)[C@]15O3)OC(C)(CCC=C(C)C)C=C2 (stereo partly specified) | / | / | / | . | 28µM | ?
Cc1cc(S(=O)(=O)NCC(C)C)ccc1OCC(=O)N1CCN(Cc2ccccc2)CC1 | . | . | . | . | . | 18µM
Cc1ccc2c(c1)CC1(CN2C)C(=O)NC(=O)N(C(C)C)C1=O (stereo unspecified) | . | . | . | / | / | ?
Cc1cccc(-n2c(O)c(C=Nc3ccc(S(N)(=O)=O)cc3)c(=O)[nH]c2=O)c1 | / | . | / | . | / | .
CCC(=O)c1c(O)n(C2CCCCCC2)c(=O)[nH]c1=O | . | . | . | . | . | 25µM
CCOC(=O)c1ccc(N2C(=O)CC(N3CCC(O)(c4ccc(Br)cc4)CC3)C2=O)cc1 (stereo unspecified) | . | . | . | . | ? | 1.6µM
COc1ccc(C(=O)CN2CCOCC2)cc1F | . | . | . | . | . | 14.1µM
COc1cc(N2CCOCC2)ccc1C=C1C(=O)NC(=O)NC1=O | ? | . | . | . | 32µM | 13µM
CN1CCN(c2ccc(S(C)(=O)=O)cc2[N+](=O)[O-])CC1 | . | . | / | . | . | .
O=C1NC(=O)N(c2ccc(Cl)cc2)C(=O)/C1=C\c1ccc(Sc2nc3ccccc3[nH]2)o1 | . | . | / | . | 10µM | ?
COC(=O)NC/C=C\c1nc(CC/C=C\C(=O)O[C@H]2C[C@H]3CC(=O)O[C@@H](/C=C\CC(C)C)C[C@@H]4CC[C@H](C)[C@H](C[C@@H](OC)C[C@H](C2)O3)O4)co1 | / | / | / | / | / | .[13.5 µM]
O=C1NC(=O)N(c2cccc(F)c2)C(=O)/C1=C/c1ccc(N2CCOCC2)cc1 | / | . | / | / | / | 5µM
Oc1ccc2c3c1O[C@@H]1[C@@H](O)CC[C@]4(O)[C@H](C2)N(CC2CCC2)CC[C@@]314 | / | / | . | / | / | /
COC(=O)c1ccccc1OP1(=O)COc2ccccc2OC1 | . | . | . | . | . | .
O=C1NC(=O)C(=Cc2ccc(Sc3ccccc3)o2)C(=O)N1 | / | . | / | / | / | /
Cc1noc(NS(=O)(=O)c2ccc(NC(=O)CCCOc3ccc(Cl)cc3Cl)cc2)c1C | . | . | . | . | 25µM | .
Cc1cc(N2CCOCC2)ccc1/C=C1\C(=O)NC(=O)N(c2ccccc2)C1=O | / | . | / | . | / | ?
O=C1c2ccccc2C(=O)N1SC1CCCCC1 | . | . | . | . | 2.24µM | 1.41µM
CN(C)c1ccc(C(=O)c2ccc(N(C)C)cc2)cc1 | . | . | . | . | ? | 28µM
O=c1cccc2n1CC1CC2CN2CCCC[C@H]12 (stereo partly specified) | / | / | . | . | . | ?
Cc1nnc(SCc2nc3ccccc3c(=O)n2-c2ccccc2Cl)n1N | ? | . | . | . | . | 25.1µM
CC1(C)C[C@H]2C=C(C=O)[C@]3(C=O)C[C@]3(C)[C@H]2C1 | ? | 12.6µM | / | . | . | ?
Cc1cc(C)cc(N2C(=O)NC(=O)/C(=C/c3cccn3-c3ccc(Cl)cc3)C2=O)c1 | . | . | . | . | 4µM | .
COCc1cc(OC(=O)N(C)C)nc2c1c(C)nn2C | / | .[7.67 µM] | / | / | / | /
C=CCn1c(O)c(C(C)=NCCCn2ccnc2)c(=O)[nH]c1=O | / | . | / | / | / | /
SMILES | PNC assembly inh | NPSR antag | IMPase cell inh | IMPase Li inh | HPGD block | ALDH1A1 block
COc1c(C)cc(C(=O)C2CCCN(Cc3ccccn3)C2)cc1C (stereo unspecified) | / | . | / | . | / | 32µM
O=c1[nH]c(=O)n(CCc2ccc(F)cc2)c(O)c1C=NCCCN1CCOCC1 | . | . | . | . | . | .
CCCc1[nH]nc2c1C1(C(=O)N(CC(N)=O)c3ccccc31)C(C(=O)OC)=C(N)O2 (stereo unspecified) | -91 | . | ? | . | . | .
O=C(c1ccco1)c1cn(Cc2ccc(Cl)cc2)c2ccccc12 | . | ? | . | . | . | .
Cc1c(P(=S)(c2ccccc2)c2ccccc2)[n+]2ccccc2n1C | / | 1.3µM | / | . | / | .
CSc1ncc(/C=C2/C(=O)NC(=O)N(c3ccc(C(C)C)cc3)C2=O)cn1 | . | . | / | . | ? | 14µM
COc1cc(N2CCOCC2)ccc1/C=C1\C(=O)NC(=O)N(Cc2cccs2)C1=O | / | . | / | . | / | ?
COc1ccc(CC(=O)Nc2ccc3c(C(F)(F)F)cc(=O)oc3c2)cc1OC | . | . | . | . | . | 7.9µM
COc1ccc(-c2noc(CN3C(=O)c4ccccc4C3=O)n2)cc1 | ? | . | . | . | 20µM | .
CCOC(=O)c1ccc(-n2c(N)c(C(=O)NCC3CCCO3)sc2=S)cc1 (stereo unspecified) | ? | . | . | . | 7.9µM | 4µM
